Only some compounds are listed: those with a hit (about 0.4% of all), similar ones and a draw of the others.
EPAC1 antag = blocks human EPAC1 exchange factor. O95398. EPAC1 GEF assay, Rap1b-BODIPY-GDP exchange fluorescence. Potency, µM (titrated, usually from 115 µM), usual class: inhibitors. hit rate 0.14% among 360,000. AID 720709; also: nearly all actives have a fitted effect of over 50% in size
EPAC1 ag = activates human EPAC1 exchange factor; O95398; EPAC1 agonist qHTS, biochemical assay; response scale: 100% = response to 6.5 mM cAMP; Potency, µM (titrated, usually from 154 µM), most hits filed as activators; hit rate 0.073% among 360,000; also: nearly all actives have a fitted effect of over 60% in size
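Compounds were pinned as a concentration titration into mixtures of EPAC1 (100 nM), BODIPY-GDP-loaded Rap1B (250 nM) and GDP (50 uM). After 5 min at room temperature, fluorescence was followed for 30 min; activity was scaled to 6.5 mM cAMP.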
EPAC2 agonist = EPAC2 (human) agonism. Q8WZA2. EPAC2 activation, biochemical qHTS; response scale: 100% = 6.5 mM cAMP response. Potency, µM (titrated, usually from 154 µM), most hits filed as activators. hit rate 0.079% among 360,000. AID 720711; also: nearly all actives have a fitted effect of over 50% in size
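Each well held 100 nM EPAC2, 250 nM RAP1B-BODIPY-GDP and 50 uM GDP. Fluorescence, read at 5-min intervals to 30 min, was referenced to a 6.5 mM cAMP positive control.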
TRPML1 inh = inhibitors of human TRPML1 channel. activity change, negative = inhibition, % (no concentration beside the values). AID 624415. TRPML1-inducible cells, Ca2+ dye fluorescence, FDSS; hits give low values; inhibition of EC80 agonist-evoked calcium signal. hit rate 0.02% among 390,000; in the data active = activity change below about -50%; inconclusive = between about -30% and that limit;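 also: stimulus is agonist 54-4 at its EC80 concentration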
Target sequence (Q9GZU1 whole entry, looked up): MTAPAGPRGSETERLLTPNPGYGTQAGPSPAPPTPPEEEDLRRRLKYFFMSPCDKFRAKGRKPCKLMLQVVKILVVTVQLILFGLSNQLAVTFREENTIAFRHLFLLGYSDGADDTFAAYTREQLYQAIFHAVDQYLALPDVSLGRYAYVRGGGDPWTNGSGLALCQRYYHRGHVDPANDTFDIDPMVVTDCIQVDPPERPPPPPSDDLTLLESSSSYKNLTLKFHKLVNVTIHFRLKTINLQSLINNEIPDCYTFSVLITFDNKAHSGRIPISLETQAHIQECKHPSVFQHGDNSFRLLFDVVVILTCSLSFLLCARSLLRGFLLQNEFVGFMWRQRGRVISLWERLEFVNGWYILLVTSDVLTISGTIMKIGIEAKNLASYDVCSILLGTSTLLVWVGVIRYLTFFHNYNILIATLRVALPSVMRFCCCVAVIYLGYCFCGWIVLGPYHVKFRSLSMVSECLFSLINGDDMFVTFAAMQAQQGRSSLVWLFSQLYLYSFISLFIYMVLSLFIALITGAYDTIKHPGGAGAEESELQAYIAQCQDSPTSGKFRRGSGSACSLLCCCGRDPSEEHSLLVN
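TRPML1-DL cells, Tet-induced overnight (~16 h, 37 °C) at 1,500 cells/well, were loaded with Ca8 no-wash dye plus quencher for 45-90 min at room temperature. Compounds were pinned during FDSS kinetic reading; agonist 54-4 at EC80 (4 uM final) then added.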
TRPML1 agonist = human mucolipin-1 channel agonism; Q9GZU1; AID 624414; activation, % (test concentration not listed); TRPML1-expressing cells, Ca2+ dye fluorescence, FDSS; hit rate 0.12% among 410,000; in the data active = activation above about 50%; inconclusive = mostly about 30% to 49%
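Agonist activity was taken from a 110 s kinetic Ca2+ dye read on the FDSS after pinning compounds onto TRPML1-DL cells. The cells were seeded at 1,500/well with Tet inducer, incubated about 16 h, then dye-loaded at room temperature.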
EPAC2 antag = antagonists of human EPAC2. hit rate 0.18% among 360,000. EPAC2 GEF exchange of Rap1B-BODIPY-GDP, fluorescence. Potency, µM (top dose mostly 114 µM), usual class: inhibitors. Q8WZA2; also: nearly all actives have a fitted effect of over 45% in size
Each line names hits and unclear results; the compound was inactive in the other large screens. Unless noted, calls follow the shape of the dose curve; as a rule, active = well fitted curve in the direction sought with a large enough effect; inconclusive = small, poorly fitted or top-dose-only effect, or another doubt; inactive = no such curve, though single readings can be large; an effect the other way counts as inactive or inconclusive.

CC(=O)NC(Cc1ccc(Cl)cc1)C(=O)NCC(N)C(=O)c1ccccc1 (configuration not stated)	none (no result: EPAC1 antag, EPAC1 ag, EPAC2 agonist, TRPML1 inh, EPAC2 antag)
CN(C)c1ccc(/C=C/C(=O)c2c(O)c3ccccc3oc2=O)cc1	EPAC1 antag inconclusive, TRPML1 inh inconclusive
O=C1NC(=S)SC1=Cc1ccccc1Br	EPAC1 antag 32µM, EPAC2 antag 40µM
CC(=O)c1ccc2c3c(cccc13)CC2	none
CCOc1ccc(NC(=O)/C(C#N)=C/c2ccc(N3CCCC3)c(C)c2)cc1	EPAC1 ag 112µM
CCCN1C(=O)c2ccccc2NC1c1ccc(Cl)cc1 (configuration not stated)	none
C=CCn1c(SCC(=O)NCc2ccco2)nnc1-c1cccc(N(C)C)c1	none (no result: EPAC1 antag, EPAC1 ag, EPAC2 agonist, TRPML1 inh, EPAC2 antag)
CC(C)N1CCc2c(sc(NC(=O)c3ccc(S(=O)(=O)N4CCc5ccccc54)cc3)c2C(N)=O)C1	EPAC1 antag inconclusive, EPAC2 antag 45µM
CC(=O)c1ccc(Nc2cc(C)nc3c(C)cc(C)cc23)cc1	none
O=[N+]([O-])c1ccc(NN=Cc2cccc([N+](=O)[O-])c2)cc1	none
COCCN(C(=O)CSCC(=O)Nc1cccc(C)c1)c1c(N)n(Cc2ccccc2)c(=O)[nH]c1=O	none
C=C(CC[C@]12OC(C(=O)O)C(O)(C(=O)O)C(C(=O)O)(O1)C(OC(=O)/C=C/[C@@H](C)C[C@@H](C)CC)C2O)[C@@H](OC(C)=O)[C@H](C)Cc1ccccc1 (some centres not stated)	none (no result: EPAC1 antag, EPAC1 ag, EPAC2 agonist, TRPML1 inh, EPAC2 antag)
COc1ccc2cc(CCC(C)=O)ccc2c1	EPAC2 antag 28µM
COc1ccc(CN(C2CCCCC2C)S(=O)(=O)c2ccc(S(=O)(=O)N(C)C)cc2)cc1OC (configuration not stated)	TRPML1 agonist 134
CCN1C/C(=C/c2ccc(N3CCOCC3)cc2)C(=O)/C(=C/c2ccc(N3CCOCC3)cc2)C1	EPAC1 ag 63µM, EPAC2 agonist 89µM, TRPML1 agonist inconclusive
Cn1c(SCc2nc3ccccc3[nH]2)nnc1-c1cccs1	none
Nc1nc(=S)[nH]c2n[nH]nc12	none (no result: EPAC1 antag, EPAC1 ag, EPAC2 agonist, TRPML1 inh, EPAC2 antag)
CCc1cccc(NC(=O)COC(=O)/C=C/c2cccs2)c1	EPAC1 ag 112µM
CCCn1c(N)c(N(CCOC)C(=O)CSCC(=O)Nc2cccc(C)c2)c(=O)[nH]c1=O	EPAC1 ag 100µM
COc1ccc(/C(N)=N/OC(=O)c2ccc(C)c([N+](=O)[O-])c2)cc1	EPAC2 agonist 10µM
O=C(O)C(c1ccccc1)N1C(=O)/C(=C\c2ccc(-c3ccc(Br)cc3)o2)SC1=S (configuration not stated)	none
O=c1c2cc([N+](=O)[O-])cc([N+](=O)[O-])c2[nH]n1-c1ccccc1	EPAC1 antag inconclusive, EPAC2 antag 45µM
CCCCCc1cc[n+](CC(=O)c2ccccc2)cc1	none (no result: EPAC1 antag, EPAC1 ag, EPAC2 agonist, TRPML1 inh, EPAC2 antag)
CCCN1C(=O)c2ccccc2NC1c1ccc(Cl)c(Cl)c1 (configuration not stated)	EPAC2 antag 28µM
CN([C@@H](C(=O)OC(C)(C)C)c1ccccc1)S(=O)(=O)c1cccc(S(=O)(=O)N(C)[C@@H](C(=O)OC(C)(C)C)c2ccccc2)c1	TRPML1 agonist 71
Clc1ccc(CN(Cc2ccccc2)C(c2cccs2)c2nnnn2C2CCCC2)cc1 (configuration not stated)	none
CC(OC(=O)/C(C#N)=C/c1ccc(N(C)C)cc1)C(=O)N(C)c1ccccc1 (configuration not stated)	EPAC1 ag 56µM, EPAC2 agonist 63µM, TRPML1 agonist inconclusive
CCC(=C(c1ccc(OC)cc1)c1ccc(OC)cc1)c1cn(CC(O)CN(CCO)CCO)c2ccccc12 (configuration not stated)	EPAC2 antag 14µM
COc1cccc(/C(O)=C/c2nc3ccc(C(=O)NCCc4cccc(C)c4)cc3[nH]c2=O)c1	EPAC1 ag 89µM, EPAC2 agonist 112µM
CCOC(=O)COc1ccc(Br)cc1/C=C/c1[nH]c(=O)[nH]c(=O)c1[N+](=O)[O-]	EPAC1 antag 32µM
Brc1cc2c(cc1CSc1ncccn1)OCO2	EPAC2 antag 35µM
COc1ccc(CC(=O)NO)cc1OC	none (no result: EPAC1 antag, EPAC1 ag, EPAC2 agonist, TRPML1 inh, EPAC2 antag)
O=C(c1ccccc1Oc1ccc(C(F)(F)F)cc1[N+](=O)[O-])N1CCOCC1	none
O=C(O)C(c1ccccc1)N1C(=O)/C(=C\c2ccc(-c3ccccc3Cl)o2)SC1=S (configuration not stated)	EPAC2 agonist 112µM
COc1ccc(N2CCN(C3CCCCC3NS(=O)(=O)c3ccc(Cl)cc3)CC2)cc1 (configuration not stated)	TRPML1 agonist 63
C[C@@H]1CC=C[C@@H]2[C@H]1C(=O)N(Cc1ccccc1)[C@H]2c1cccc(Br)c1	none

Screening results from PubChem.
